# According to publication PMC7862700, “An all-to-all approach to the identification of sequence-specific readers for epigenetic DNA modifications on cytosine”:
# Key:
# Assay in all cases: DAPPL (digital affinity profiling via proximity ligation, sequencing); 10 mM Tris-HCl pH 7.5, 50 mM NaCl, 1 mM DTT, 4% glycerol, room temperature, 30 min; GST-TFs on glutathione beads, 16-mer random dsDNA library, 0.1% formaldehyde crosslink after washing; high values mean tight binding
# [1] = molecular target: T1, GABPA (Homo sapiens, UniProt Q06546 1-454); details: protein: recombinant; tags: N-terminal GST; dsDNA, one strand shown
# T1 sequence: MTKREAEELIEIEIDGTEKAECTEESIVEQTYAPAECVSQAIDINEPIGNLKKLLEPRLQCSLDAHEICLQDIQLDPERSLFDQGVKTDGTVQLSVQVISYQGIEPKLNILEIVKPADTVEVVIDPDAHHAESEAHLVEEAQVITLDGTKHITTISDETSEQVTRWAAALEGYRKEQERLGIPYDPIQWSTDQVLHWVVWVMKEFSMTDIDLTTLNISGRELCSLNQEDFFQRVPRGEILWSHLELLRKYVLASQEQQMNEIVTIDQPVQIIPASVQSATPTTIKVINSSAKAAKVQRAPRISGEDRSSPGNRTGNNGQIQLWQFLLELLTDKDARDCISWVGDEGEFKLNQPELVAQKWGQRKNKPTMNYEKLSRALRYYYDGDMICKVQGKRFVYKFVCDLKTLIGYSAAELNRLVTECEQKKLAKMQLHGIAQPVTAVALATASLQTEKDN
# Method in brief: (§1)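 Binding signal is each hexamer's read frequency for a factor divided by its frequency in the tag-only sample. The factors were GST-fused human transcription factors from yeast, captured on glutathione beads, DNA-barcoded and pooled with that sample. Pools were incubated with 200 nmole of a random double-stranded 16-mer DNA library in Tris/NaCl/DTT/glycerol buffer at room temperature for 30 min, then washed, crosslinked with 0.1% formaldehyde, proximity-ligated with BsaI/T4 ligase (1 h, 37 °C), PCR-amplified and sequenced on an Illumina NextSeq500.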
# [2] = molecular target: ELF1 (Homo sapiens, UniProt P32519 1-619); details: protein: recombinant; tags: N-terminal GST; dsDNA, one strand shown
# Chain of ELF1 (P32519 whole entry): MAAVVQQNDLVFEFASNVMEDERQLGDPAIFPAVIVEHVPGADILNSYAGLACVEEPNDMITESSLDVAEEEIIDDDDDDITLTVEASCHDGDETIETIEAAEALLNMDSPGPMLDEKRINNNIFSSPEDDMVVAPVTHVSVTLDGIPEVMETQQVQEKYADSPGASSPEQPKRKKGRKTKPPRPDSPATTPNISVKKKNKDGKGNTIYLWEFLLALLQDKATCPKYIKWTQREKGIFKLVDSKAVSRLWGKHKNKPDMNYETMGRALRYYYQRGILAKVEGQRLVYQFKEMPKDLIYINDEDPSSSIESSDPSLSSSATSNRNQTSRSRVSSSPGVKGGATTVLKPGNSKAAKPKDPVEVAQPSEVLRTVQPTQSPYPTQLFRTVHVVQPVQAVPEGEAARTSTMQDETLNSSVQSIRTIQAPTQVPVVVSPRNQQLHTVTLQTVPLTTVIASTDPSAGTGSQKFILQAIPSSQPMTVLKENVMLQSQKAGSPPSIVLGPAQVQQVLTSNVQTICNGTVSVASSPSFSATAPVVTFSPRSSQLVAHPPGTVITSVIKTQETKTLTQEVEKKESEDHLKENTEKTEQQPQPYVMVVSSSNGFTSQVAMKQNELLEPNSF
# Method in brief: as §1
# [3] = molecular target: SPIB (Homo sapiens, UniProt Q01892 1-262); details: protein: recombinant; tags: N-terminal GST; dsDNA, one strand shown
# Chain of SPIB (Q01892 whole entry): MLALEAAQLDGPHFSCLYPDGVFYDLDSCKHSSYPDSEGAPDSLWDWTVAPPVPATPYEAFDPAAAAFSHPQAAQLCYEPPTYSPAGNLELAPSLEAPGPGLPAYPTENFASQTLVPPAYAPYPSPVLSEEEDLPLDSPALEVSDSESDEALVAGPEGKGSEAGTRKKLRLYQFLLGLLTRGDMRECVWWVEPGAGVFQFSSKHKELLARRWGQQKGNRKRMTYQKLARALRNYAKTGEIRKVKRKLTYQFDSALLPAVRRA
# Method in brief: as §1
# [4] = molecular target: HSF1 (Homo sapiens, UniProt Q00613 1-529); details: protein: recombinant; tags: N-terminal GST; chain copies: 3; dsDNA, one strand shown
# Chain of HSF1 (Q00613 whole entry): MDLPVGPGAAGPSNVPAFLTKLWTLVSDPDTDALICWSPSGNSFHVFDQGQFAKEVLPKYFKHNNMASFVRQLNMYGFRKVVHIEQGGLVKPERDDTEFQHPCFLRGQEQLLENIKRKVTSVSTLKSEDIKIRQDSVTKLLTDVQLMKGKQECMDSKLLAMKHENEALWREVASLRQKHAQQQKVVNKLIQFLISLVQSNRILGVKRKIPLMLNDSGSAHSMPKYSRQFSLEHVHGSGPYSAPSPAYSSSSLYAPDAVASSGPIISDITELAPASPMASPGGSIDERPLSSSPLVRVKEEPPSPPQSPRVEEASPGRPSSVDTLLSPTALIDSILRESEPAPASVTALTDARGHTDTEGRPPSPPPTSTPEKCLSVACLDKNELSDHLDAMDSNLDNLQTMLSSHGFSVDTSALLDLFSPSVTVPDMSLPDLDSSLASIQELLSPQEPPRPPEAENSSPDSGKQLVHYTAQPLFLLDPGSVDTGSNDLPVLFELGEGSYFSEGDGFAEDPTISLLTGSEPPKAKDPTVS
# Method in brief: as §1
# [5] = molecular target: T2, SPIC (Homo sapiens, UniProt Q8N5J4 1-248); details: protein: recombinant; tags: N-terminal GST; dsDNA, one strand shown
# T2 sequence: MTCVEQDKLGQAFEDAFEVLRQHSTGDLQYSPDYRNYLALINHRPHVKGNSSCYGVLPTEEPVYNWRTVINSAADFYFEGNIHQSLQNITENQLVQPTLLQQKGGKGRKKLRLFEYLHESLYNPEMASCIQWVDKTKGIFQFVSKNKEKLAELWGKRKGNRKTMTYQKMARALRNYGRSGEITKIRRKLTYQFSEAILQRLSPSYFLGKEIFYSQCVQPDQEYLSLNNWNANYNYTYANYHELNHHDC
# Method in brief: as §1
# [6] = molecular target: ELF4 (Homo sapiens, UniProt Q99607 1-663); details: protein: recombinant; tags: N-terminal GST; dsDNA, one strand shown
# Chain of ELF4 (Q99607 whole entry): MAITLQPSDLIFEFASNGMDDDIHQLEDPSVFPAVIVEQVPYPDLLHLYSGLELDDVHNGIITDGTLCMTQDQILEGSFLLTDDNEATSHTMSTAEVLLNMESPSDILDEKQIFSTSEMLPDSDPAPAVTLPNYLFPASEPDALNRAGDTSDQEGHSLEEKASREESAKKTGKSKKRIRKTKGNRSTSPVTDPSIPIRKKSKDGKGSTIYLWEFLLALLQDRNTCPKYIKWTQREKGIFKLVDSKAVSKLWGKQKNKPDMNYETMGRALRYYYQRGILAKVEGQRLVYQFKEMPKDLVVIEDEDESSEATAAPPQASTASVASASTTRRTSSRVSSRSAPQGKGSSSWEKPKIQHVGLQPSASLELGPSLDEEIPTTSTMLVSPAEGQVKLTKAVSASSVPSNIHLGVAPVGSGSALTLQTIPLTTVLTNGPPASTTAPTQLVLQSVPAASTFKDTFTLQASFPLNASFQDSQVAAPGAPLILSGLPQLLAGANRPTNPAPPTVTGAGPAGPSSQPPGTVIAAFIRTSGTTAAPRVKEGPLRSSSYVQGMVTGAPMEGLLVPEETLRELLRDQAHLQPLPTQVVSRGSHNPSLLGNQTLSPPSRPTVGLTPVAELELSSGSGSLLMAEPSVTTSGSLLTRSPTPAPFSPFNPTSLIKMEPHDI
# Method in brief: as §1
# [7] = molecular target: T3, ELF3 (Homo sapiens, UniProt P78545 1-371); details: protein: recombinant; tags: N-terminal GST; dsDNA, one strand shown
# T3 sequence: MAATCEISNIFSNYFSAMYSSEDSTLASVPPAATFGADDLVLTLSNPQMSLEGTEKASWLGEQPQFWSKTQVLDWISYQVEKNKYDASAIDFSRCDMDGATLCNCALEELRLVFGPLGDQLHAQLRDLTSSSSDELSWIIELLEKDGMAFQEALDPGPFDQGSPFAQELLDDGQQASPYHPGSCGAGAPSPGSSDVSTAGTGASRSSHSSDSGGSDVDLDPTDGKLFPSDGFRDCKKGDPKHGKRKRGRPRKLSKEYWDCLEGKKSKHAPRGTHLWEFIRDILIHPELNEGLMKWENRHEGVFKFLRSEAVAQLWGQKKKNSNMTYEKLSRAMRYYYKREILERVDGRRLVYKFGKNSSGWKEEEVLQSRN
# Method in brief: as §1
# [8] = molecular target: CRX (Homo sapiens, UniProt O43186 1-299); details: protein: recombinant; tags: N-terminal GST; dsDNA, one strand shown
# Chain of CRX (O43186 whole entry): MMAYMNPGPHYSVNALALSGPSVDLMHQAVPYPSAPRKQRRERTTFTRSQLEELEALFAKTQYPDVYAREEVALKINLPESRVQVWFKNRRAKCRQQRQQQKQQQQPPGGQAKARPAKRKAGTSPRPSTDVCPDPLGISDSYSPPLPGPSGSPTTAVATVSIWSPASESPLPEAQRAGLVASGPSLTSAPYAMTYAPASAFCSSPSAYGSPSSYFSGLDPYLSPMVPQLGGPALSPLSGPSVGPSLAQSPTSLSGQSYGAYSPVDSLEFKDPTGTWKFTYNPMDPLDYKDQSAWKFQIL
# Method in brief: as §1
# [9] = molecular target: T4, ERF (Homo sapiens, UniProt P50548 1-548); details: protein: recombinant; tags: N-terminal GST; dsDNA, one strand shown
# T4 sequence: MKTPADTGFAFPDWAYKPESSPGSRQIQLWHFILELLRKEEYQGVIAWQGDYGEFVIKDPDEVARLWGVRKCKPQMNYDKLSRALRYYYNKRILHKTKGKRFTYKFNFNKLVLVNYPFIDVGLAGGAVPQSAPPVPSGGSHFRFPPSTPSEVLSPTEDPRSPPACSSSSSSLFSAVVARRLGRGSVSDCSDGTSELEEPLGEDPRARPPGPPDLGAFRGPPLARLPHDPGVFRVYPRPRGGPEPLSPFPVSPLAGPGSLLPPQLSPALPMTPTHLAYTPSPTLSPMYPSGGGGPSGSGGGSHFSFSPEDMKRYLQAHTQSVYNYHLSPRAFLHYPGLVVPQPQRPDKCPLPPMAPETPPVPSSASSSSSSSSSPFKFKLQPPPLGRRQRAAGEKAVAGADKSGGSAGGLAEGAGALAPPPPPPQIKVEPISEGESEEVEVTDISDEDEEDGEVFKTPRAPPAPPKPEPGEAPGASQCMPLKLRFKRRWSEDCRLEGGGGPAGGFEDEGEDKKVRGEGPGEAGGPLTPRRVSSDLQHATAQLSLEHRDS
# Method in brief: as §1
# [10] = molecular target: T5, ETV3L (Homo sapiens, UniProt Q6ZN32 1-361); details: protein: recombinant; tags: N-terminal GST; dsDNA, one strand shown
# T5 sequence: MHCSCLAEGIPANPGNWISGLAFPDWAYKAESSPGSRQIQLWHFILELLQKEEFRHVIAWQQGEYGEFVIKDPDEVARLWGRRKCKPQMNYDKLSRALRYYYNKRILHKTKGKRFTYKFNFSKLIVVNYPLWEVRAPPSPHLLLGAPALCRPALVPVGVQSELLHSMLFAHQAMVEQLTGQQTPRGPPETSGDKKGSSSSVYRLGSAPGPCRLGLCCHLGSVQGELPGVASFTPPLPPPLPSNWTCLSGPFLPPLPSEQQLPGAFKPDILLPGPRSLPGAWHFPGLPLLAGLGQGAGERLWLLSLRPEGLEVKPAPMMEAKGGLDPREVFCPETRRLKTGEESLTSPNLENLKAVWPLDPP
# Method in brief: as §1
# [11] = molecular target: T6, ETS2 (Homo sapiens, UniProt P15036 1-469); details: protein: recombinant; tags: N-terminal GST; dsDNA, one strand shown
# T6 sequence: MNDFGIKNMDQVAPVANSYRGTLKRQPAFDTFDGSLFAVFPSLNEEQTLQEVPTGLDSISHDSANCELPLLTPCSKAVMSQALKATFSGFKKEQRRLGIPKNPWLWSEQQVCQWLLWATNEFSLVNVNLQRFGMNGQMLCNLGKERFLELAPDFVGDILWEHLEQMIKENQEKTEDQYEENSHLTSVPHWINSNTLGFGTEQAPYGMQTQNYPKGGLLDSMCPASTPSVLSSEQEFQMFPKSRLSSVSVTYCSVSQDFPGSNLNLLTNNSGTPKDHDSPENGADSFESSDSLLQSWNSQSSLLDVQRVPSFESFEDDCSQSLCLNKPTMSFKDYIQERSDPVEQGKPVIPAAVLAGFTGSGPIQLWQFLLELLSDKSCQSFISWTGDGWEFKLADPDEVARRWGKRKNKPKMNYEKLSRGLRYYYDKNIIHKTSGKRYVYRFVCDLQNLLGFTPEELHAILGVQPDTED
# Method in brief: as §1
# [12] = molecular target: T7, SPDEF (Homo sapiens, UniProt O95238 1-335); details: protein: recombinant; tags: N-terminal GST; dsDNA, one strand shown
# T7 sequence: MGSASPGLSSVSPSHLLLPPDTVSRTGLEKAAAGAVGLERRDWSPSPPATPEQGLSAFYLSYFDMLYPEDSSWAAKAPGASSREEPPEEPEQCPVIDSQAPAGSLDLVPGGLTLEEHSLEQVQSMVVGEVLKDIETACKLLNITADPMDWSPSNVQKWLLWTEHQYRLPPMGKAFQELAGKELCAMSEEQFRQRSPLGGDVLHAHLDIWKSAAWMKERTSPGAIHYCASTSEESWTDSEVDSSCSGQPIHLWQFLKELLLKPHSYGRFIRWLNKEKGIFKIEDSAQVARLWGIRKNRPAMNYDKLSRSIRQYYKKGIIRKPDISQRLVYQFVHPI
# Method in brief: as §1
# [13] = molecular target: T8, ETV7 (Homo sapiens, UniProt Q9Y603 1-341); details: protein: recombinant; tags: N-terminal GST; dsDNA, one strand shown
# T8 sequence: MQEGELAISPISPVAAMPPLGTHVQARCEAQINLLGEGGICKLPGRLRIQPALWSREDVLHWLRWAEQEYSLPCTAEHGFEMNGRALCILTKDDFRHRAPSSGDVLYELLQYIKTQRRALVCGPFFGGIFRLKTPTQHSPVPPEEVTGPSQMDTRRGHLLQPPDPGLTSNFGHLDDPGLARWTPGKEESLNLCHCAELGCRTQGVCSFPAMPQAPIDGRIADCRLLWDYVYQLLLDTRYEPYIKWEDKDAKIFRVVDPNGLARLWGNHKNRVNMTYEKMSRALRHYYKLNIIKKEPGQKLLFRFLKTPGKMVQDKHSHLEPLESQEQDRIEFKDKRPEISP
# Method in brief: as §1
# [14] = molecular target: T9, ETV3 (Homo sapiens, UniProt P41162-2 1-143); details: protein: recombinant; tags: N-terminal GST; dsDNA, one strand shown
# T9 sequence: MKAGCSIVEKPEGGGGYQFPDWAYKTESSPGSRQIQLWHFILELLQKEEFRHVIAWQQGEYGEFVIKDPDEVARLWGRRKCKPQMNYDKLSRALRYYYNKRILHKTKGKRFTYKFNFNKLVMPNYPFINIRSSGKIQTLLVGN
# Method in brief: as §1
# [15] = molecular target: ETV6 (Homo sapiens, UniProt P41212 1-452); details: protein: recombinant; tags: N-terminal GST; dsDNA, one strand shown
# Chain of ETV6 (P41212 whole entry): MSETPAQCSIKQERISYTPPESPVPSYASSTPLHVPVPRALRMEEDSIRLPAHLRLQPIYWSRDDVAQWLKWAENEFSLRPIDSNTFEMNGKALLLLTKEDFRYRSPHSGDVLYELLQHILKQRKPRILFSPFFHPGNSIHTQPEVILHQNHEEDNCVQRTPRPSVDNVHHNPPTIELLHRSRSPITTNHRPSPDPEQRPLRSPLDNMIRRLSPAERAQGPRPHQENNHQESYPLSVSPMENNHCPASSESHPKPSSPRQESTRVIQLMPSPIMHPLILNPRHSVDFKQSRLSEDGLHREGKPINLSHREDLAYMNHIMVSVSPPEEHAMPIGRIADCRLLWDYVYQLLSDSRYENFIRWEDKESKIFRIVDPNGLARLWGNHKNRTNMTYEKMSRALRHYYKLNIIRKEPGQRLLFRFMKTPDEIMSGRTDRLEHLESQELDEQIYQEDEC
# Method in brief: as §1
sequence,measurement,setting,value
GCTTAA,binding signal,[1],"1.14 fold enrichment (6-mer frequency, TF over GST control)"
same,binding signal,[2],"1.11 fold enrichment (6-mer frequency, TF over GST control)"
same,binding signal,[3],"1.09 fold enrichment (6-mer frequency, TF over GST control)"
same,binding signal,[4],"1.86 fold enrichment (6-mer frequency, TF over GST control)"
same,binding signal,[5],"1 fold enrichment (6-mer frequency, TF over GST control)"
same,binding signal,[6],"1.02 fold enrichment (6-mer frequency, TF over GST control)"
same,binding signal,[7],"1.02 fold enrichment (6-mer frequency, TF over GST control)"
same,binding signal,[8],"3.04 fold enrichment (6-mer frequency, TF over GST control)"
same,binding signal,[9],"1.03 fold enrichment (6-mer frequency, TF over GST control)"
same,binding signal,[10],"1.05 fold enrichment (6-mer frequency, TF over GST control)"
same,binding signal,[11],"1.08 fold enrichment (6-mer frequency, TF over GST control)"
same,binding signal,[12],"1.06 fold enrichment (6-mer frequency, TF over GST control)"
same,binding signal,[13],"1.06 fold enrichment (6-mer frequency, TF over GST control)"
same,binding signal,[14],"1.13 fold enrichment (6-mer frequency, TF over GST control)"
same,binding signal,[15],"1.05 fold enrichment (6-mer frequency, TF over GST control)"
